Assay results from PubChem BioAssay.
Calls of active or inactive are those of the source. Unless noted, the rule behind the calls is not given here.

Tests used:
[1] = system: XIP peptide (Xip251-270) binding; test: XIP fragment 251-270 binding compounds – biochemical, small-molecule microarray, fluorescence 635/667 nm, 0.1 µg/mL protein, primary screen (AID 1182); conditions: fluorescent protein binding, 635 nm, higher = more signal, called active from +8 up or from −8 down
XIP peptide (Xip251-270) = test: compounds binding XIP fragment 251-270 – biochemical, small-molecule microarray, fluorescence 635/667 nm, 0.5 µg/mL protein, primary screen (AID 1183); conditions: fluorescence 635 nm, higher = more signal
[2] = blood-stage malaria parasite viability loss – strain 3D7, DAPI fluorescence, 100 nL, primary screen (AID 1184);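 note: parasites grown inside human red blood cells in medium with human serum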; conditions: P. falciparum 3D7 growth, 3 d, higher = more signal
[3] = target: Homeobox protein Hox-A13 (Mus musculus) (UniProt Q62424); test: disruptors of Hoxa13 oligonucleotide interaction – biochemical, fluorescence polarization, labeled oligonucleotide, primary screen (AID 1185); conditions: Hoxa13:DNA binding, 15 min, higher = more signal, called active from +8 up or from −8 down
Sequence of Homeobox protein Hox-A13 (Mus musculus) (Q62424 whole entry, looked up): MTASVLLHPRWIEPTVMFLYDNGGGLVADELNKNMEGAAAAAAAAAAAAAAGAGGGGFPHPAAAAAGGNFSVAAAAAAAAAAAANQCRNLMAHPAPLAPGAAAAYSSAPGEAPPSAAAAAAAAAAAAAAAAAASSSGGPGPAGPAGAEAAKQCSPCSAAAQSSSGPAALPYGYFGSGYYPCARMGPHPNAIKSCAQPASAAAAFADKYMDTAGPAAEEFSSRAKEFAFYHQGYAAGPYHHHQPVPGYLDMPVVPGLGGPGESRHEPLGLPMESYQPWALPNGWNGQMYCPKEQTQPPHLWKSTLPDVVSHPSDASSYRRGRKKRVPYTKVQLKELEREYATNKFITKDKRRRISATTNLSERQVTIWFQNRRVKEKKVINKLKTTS

[4] = blockers of DNA damage checkpoint Chk1 activation – imaging, HeLa, hydroxyurea, phospho-Chk1 antibody, percent positive cells, primary screen (AID 1186); conditions: hydroxyurea-induced phospho-Chk1 immunofluorescence imaging, higher = more signal
[5] = blockers of DNA damage checkpoint Chk1 activation – imaging, HeLa, hydroxyurea, phospho-Chk1 nuclear intensity, primary screen (AID 1187); conditions: hydroxyurea-induced phospho-Chk1 immunofluorescence imaging, higher = more signal

SMILES | composite z-score [1] | composite z-score (XIP peptide (Xip251-270)) | z-score [2] | z-score [3] | z-score [4] | z-score [5]
CCOC(=O)C[C@H]1[C@H](OC(=O)c2ccc(C(=O)c3ccccc3)cc2)[C@@H](NC(=O)c2ccc3ccccc3c2)c2cc(OCCCO)ccc2N1C(=O)c1ccccc1 | 1.39 (inactive) | 0.444 | 1.45 | -0.683 (inactive) | 0.451 (inactive) | 0.0368 (inactive)
C=CCN1C(=O)[C@@]2(O[C@@H](CCn3cc([C@H](O)c4ccccc4)nn3)[C@H]([Si](C)(C)c3ccc(OC)cc3)[C@H]2C)c2ccccc21 | -0.0466 (inactive) | 0.857 | -0.99 | -5.69 (inactive) | -0.763 (inactive) | -1.51 (inactive)
C=C(/C(=C/C[C@@H](OC(=O)c1ccncc1)c1ccc(OCCO)cc1)c1cc(C(=O)OC)ccc1OC)C(C)C | 0.281 (inactive) | 0.309 | -2.78 | -3.5 (inactive) | -0.899 (inactive) | -0.125 (inactive)
CC(C)C[C@@H]1NC(=O)[C@H]2C[C@@H](C(=O)NCCCCCC[N+](C)(C)C)[C@@H](c3cccc(OCCO)c3)N2C1=O | 0.506 (inactive) | 0.748 | -0.411 | -5.33 (inactive) | -0.481 (inactive) | -0.503 (inactive)
CC(C)CNC(=O)[C@@]1(c2ccc([N+](=O)[O-])cc2)CC(=O)N(C2CCCCC2)[C@@H]1c1ccc(CO)cc1I | 0.551 (inactive) | 0.792 | -0.923 | -4.89 (inactive) | 0.093 (inactive) | -0.208 (inactive)
COCCOC(=O)N1C(=O)[C@@]2(c3cc(C#CCNC(N)=O)ccc31)[C@H](C(=O)N1CCCCCCC1)[C@H]1C(=O)O[C@H](c3ccccc3)[C@H](c3ccccc3)N1[C@@H]2c1ccc(O)cc1 | 0.328 (inactive) | 0.46 | 0.178 | 0.172 (inactive) | 0.0004 (inactive) | 0.132 (inactive)
O=C1O[C@@H](c2ccccc2)[C@@H](c2ccccc2)N2[C@@H](c3ccc(O)cc3)[C@]3(C(=O)Nc4ccc(C#CCCO)cc43)[C@@H](C(=O)Nc3nc4ccccc4s3)[C@H]12 | 0.336 (inactive) | 0.732 | 0.204 | -0.524 (inactive) | 0.151 (inactive) | 0.283 (inactive)
COc1ccc([Si](C)(C)[C@H]2[C@H](CCn3cc([C@H](O)c4ccccc4)nn3)O[C@@]3(C(=O)N(Cc4ccc(N5CCOC5=O)cc4)c4ccccc43)[C@@H]2C)cc1 | -0.47 (inactive) | 0.103 | -2.29 | -2.28 (inactive) | -0.138 (inactive) | -0.0848 (inactive)
CCOc1cc(C(O)C2C=CC3C(=O)N(C)C(=O)C3N2N2CCCCC2)ccc1O (stereo unspecified) | 0.169 (inactive) | 0.333 | -0.144 | -5.25 (inactive) | -0.595 (inactive) | -0.839 (inactive)
COCCOC(=O)N1C(=O)[C@@]2(c3ccccc31)[C@H](C(=O)N1CCN(c3ncccn3)CC1)[C@H]1C(=O)O[C@H](c3ccccc3)[C@H](c3ccccc3)N1[C@@H]2c1ccc(OCCO)cc1 | 0.707 (inactive) | 0.791 | -1.93 | -0.387 (inactive) | 0.065 (inactive) | 0.182 (inactive)
C=C1C2CC3C(=C4C(CO[C@@H]4[C@H]4CCCN4S(=O)(=O)c4ccccc4[N+](=O)[O-])C4C(=O)N(C)C(=O)C34)CC2C(=O)N1C (stereo partly specified) | 0.253 (inactive) | 0.849 | 0.769 | -7.2 (inactive) | -0.0718 (inactive) | 0.645 (inactive)
COCCOC(=O)N1C(=O)[C@@]2(c3cc(C#Cc4ccc(OC)cc4)ccc31)[C@H](C(=O)N1CCCCCCC1)[C@H]1C(=O)O[C@H](c3ccccc3)[C@H](c3ccccc3)N1[C@@H]2c1ccc(O)cc1 | 1.73 (inactive) | 0.669 | -2.31 | 2.16 (inactive) | -0.29 (inactive) | -0.537 (inactive)
CCCCC(=C=CC[C@@H](O)c1ccc(OCCO)cc1)C[C@@H](O)COCc1ccccc1 | 0.117 (inactive) | 0.408 | -2.73 | -4.47 (inactive) | -0.263 (inactive) | 0.737 (inactive)
C[C@@H](OCc1ccccc1)C1NC(=O)[C@@]23C(=O)N[C@@H](Cc4ccccc4)C2[C@H](C)[C@@]2(C)O[C@H]2C3/C=C/C/C=C\CNC(=O)CNC1=O (stereo partly specified) | -0.153 (inactive) | -0.796 | -0.748 | -7.11 (inactive) | 0.631 (inactive) | 0.734 (inactive)
COC(=O)[C@@]1(Cc2ccc(OC)cc2)[C@H]2c3cc(C(=O)N4CCCC4)n(CCc4cc5ccccc5[nH]4)c3C[C@H]2CN1C(=O)c1ccccc1 | 1.64 (inactive) | 0.685 | -1.66 | -1.91 (inactive) | -0.203 (inactive) | -0.0973 (inactive)
O=C1C2C=CC(C(O)c3cc(C(F)(F)F)cc(C(F)(F)F)c3)N(Nc3ccc([N+](=O)[O-])cc3)C2C(=O)N1c1ccccc1 (stereo unspecified) | 0.131 (inactive) | 0.802 | -0.945 | -3.06 (inactive) | -0.198 (inactive) | -0.331 (inactive)
C=C(C(=O)CC[C@H](OC(=O)c1cccnc1)c1cccc(OCCO)c1)C(C)C | 0.24 (inactive) | 0.183 | -2.09 | -3.82 (inactive) | -0.556 (inactive) | -0.453 (inactive)
COc1cc(CO)cc(I)c1O[C@H]1C=C(C(=O)NCCO)C[C@@H](NCc2ccccc2F)[C@@H]1O | -0.346 (inactive) | 0.481 | -2.98 | -7.62 (inactive) | -0.24 (inactive) | 0.959 (inactive)
COCCCNC(=O)[C@]1(Cc2ccccc2CN=[N+]=[N-])N=C(c2ccc(OCCCO)cc2)O[C@@H]1c1ccccc1 | 0.0968 (inactive) | 0.598 | -2.41 | -6.44 (inactive) | -0.401 (inactive) | -0.24 (inactive)
CCOC(=O)C1=CC[C@@H](c2ccccc2C(F)(F)F)N(S(=O)(=O)c2ccc(C)cc2)C1 | 0.561 (inactive) | 0.667 | -0.386 | -2.64 (inactive) | -0.155 (inactive) | -0.341 (inactive)
C=C(CCCC)/C(=C/C[C@@H](OC(=O)c1ccncc1)c1cccc(OCCO)c1)c1cnc2ccccc2c1 | 0.389 (inactive) | 0.405 | -3.03 | -3.72 (inactive) | -0.403 (inactive) | -0.342 (inactive)
NC(=O)N1C(=O)C2C(C1=O)C1C=C(c3ccc(CO)cc3)C2C(C2CC2)N1Cc1sc2ccccc2c1Cl (stereo unspecified) | 0.703 (inactive) | 0.726 | -2.1 | -2.31 (inactive) | -0.0244 (inactive) | -0.0866 (inactive)
C=C(CCCC)/C(=C/C[C@@H](OC(C)=O)c1ccc(CO)o1)c1cc(C(=O)OC)ccc1OC | 0.207 (inactive) | 0.778 | -0.597 | -4.83 (inactive) | 0.19 (inactive) | 0.471 (inactive)
COc1ccc(C(O)C2C=CC3C(=O)N(Cc4ccccc4)C(=O)C3N2n2cnnc2)c2ccccc12 (stereo unspecified) | 1.09 (inactive) | 0.537 | -1.05 | -1.49 (inactive) | -0.525 (inactive) | -0.966 (inactive)
C[C@H]1C2=C3C(CC[C@H]4C(OCc5ccc(F)cc5C(F)(F)F)OC[C@](C)([C@@H]34)N(C(=O)OC(C)(C)C)C2)C2COC(=O)OCC21 (stereo partly specified) | 0.172 (inactive) | 0.551 | -0.121 | -3.49 (inactive) | 0.671 (inactive) | 0.439 (inactive)
COc1ccc(CCNC(=O)[C@@]2(Sc3ccc(C)cc3)CC(=O)N(Cc3cc(C(F)(F)F)cc(C(F)(F)F)c3)[C@@H]2c2ccc(CO)cc2I)cc1 | 0.439 (inactive) | 0.858 | 0.725 | -2.57 (inactive) | 0.261 (inactive) | 0.688 (inactive)
